Hit rate of the full screen: of about 390,000 compounds, about 17,000 (4.4%) were called active. About 8% were inconclusive and are not listed. Shown is part of a subset that was picked to be rich in actives. Values without a mark were called inactive. Calls follow the shape of the dose curve; as a rule, active = well fitted inhibition curve with a large enough effect; inconclusive = small, poorly fitted or top-dose-only effect; inactive = no such curve, though single readings can be large or run the other way.
Target: Lysine-specific demethylase 4A (Homo sapiens) (UniProt O75164)
Sequence (O75164 whole entry, looked up, the tested form may be a part): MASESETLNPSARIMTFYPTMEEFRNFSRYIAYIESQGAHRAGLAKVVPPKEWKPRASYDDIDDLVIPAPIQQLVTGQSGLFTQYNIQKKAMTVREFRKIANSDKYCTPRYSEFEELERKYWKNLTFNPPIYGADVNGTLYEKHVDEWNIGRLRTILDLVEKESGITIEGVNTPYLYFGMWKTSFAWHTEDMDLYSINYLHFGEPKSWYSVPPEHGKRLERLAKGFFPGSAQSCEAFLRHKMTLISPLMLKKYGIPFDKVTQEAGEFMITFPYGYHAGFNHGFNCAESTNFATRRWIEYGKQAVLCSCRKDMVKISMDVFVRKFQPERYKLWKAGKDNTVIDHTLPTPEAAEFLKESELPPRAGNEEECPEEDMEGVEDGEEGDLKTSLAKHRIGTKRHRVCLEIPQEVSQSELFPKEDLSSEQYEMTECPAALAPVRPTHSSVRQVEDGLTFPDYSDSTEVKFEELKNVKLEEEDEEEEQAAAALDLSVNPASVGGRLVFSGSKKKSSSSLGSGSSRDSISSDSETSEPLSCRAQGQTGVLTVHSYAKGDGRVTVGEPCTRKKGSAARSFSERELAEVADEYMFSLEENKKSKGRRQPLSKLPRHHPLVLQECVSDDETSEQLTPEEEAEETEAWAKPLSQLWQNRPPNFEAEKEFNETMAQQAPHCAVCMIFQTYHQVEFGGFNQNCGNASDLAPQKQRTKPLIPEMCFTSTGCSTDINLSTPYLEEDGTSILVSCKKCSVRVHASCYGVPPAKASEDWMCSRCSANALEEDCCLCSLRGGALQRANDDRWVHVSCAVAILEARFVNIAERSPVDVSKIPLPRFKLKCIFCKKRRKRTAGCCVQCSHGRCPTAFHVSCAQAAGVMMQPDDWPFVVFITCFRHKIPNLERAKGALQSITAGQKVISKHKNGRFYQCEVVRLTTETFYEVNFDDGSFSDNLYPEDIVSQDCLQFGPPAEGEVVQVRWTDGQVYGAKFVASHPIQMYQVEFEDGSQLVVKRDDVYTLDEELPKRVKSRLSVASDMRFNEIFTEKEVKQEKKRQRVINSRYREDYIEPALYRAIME
Assay: qHTS Assay for Inhibitors of JMJD2A-Tudor Domain; also: nearly all actives have a fitted effect of over 50% in size
Settings: AlphaScreen JMJD2A-Tudor / H3K4me3 peptide binding; series mostly up to 114 µM; activity change, negative = inhibition: at the top concentration
% is scaled to controls: 0 for no effect and ±100 for the full control effect; potency is read from the fitted curve at half-maximal effect.

| Compound | activity change, negative = inhibition | Potency |
| --- | --- | --- |
| CCn1cc2nc(SCc3cccc(F)c3)n(CCc3ccccc3)c(=O)c2n1 | -13.6% | – |
| CCOc1ccc(-n2c(SCC(N)=O)nnc2-c2ccco2)cc1 | – | 20 µM (active) |
| COc1cc(OC)cc(C(=O)NCCCn2ccnc2)c1 | -4.79% | – |
| COc1cc(C(=O)CCc2ccc3c(c2)OCO3)cc(OC)c1OC | -1.38% | – |
| S=c1c2[nH]cnc2ncn1CCSc1ncnc2nc[nH]c12 | – | 12.6 µM (active) |
| O=C(CCS(=O)(=O)c1ccccc1)N(Cc1cccnc1)c1nc2c(F)cccc2s1 | -11% | – |
| CC(=O)Nc1ccc(NC(=O)C2CCCN(S(=O)(=O)c3ccc4c(c3)CCCC(=O)N4)C2)cc1 (stereo not given) | -8.41% | – |
| CCN1/C(=C/c2ccc3ccc(C)cc3[n+]2CC)Sc2ccccc21 | – | 89.1 µM (active) |
| Cc1ccc(CNC(=O)CSc2c(C)cnc3c2c(=O)n(C)c(=O)n3C)cc1 | -0.325% | – |
| CCN(CC)c1nn2c(=O)c(C(=O)NCCc3ccccc3)cnc2s1 | -12% | – |
| CCOC(=O)c1ccc(NC(=O)CC2C(=O)N(c3cccc(OC)c3)C(=O)N2C2CCCCC2)cc1 (stereo not given) | -16.6% | – |
| Cc1ccc(-c2ccnc3[nH]n(-c4ccccc4)c(=O)c23)cc1 | -13.3% | – |
| Cc1oc(-c2cccc(Cl)c2)[n+]([O-])c1C | – | 79.4 µM (active) |
| CCOc1ccccc1C(=O)NCC(c1ccc(N(C)C)cc1)N1CCCC1 (stereo not given) | -27.5% | – |
| O=S(=O)(NCC(c1ccco1)N1CCOCC1)c1cc(F)ccc1F (stereo not given) | -8.77% | – |
| COc1ccc(/C=C/C(=O)c2cc(Br)ccc(=O)c2O)cc1 | – | 31.6 µM (active) |
| COc1cccc(N2CCN(S(=O)(=O)c3cc(Br)cc4c3N(C(=O)C3CC3)CC4)CC2)c1 | -18.4% | – |
| O=C1CC(Sc2ncn[nH]2)C(=O)N1c1ccccc1 (stereo not given) | – | 39.8 µM (active) |
| O=C(Cc1ccc(Cl)cc1)c1ccccc1 | 6.9% | – |
| O=S(=O)(c1ccccc1)c1nc(-c2ccccc2)oc1NCCCN1CCOCC1 | -22.2% | – |
| COc1cccc(CNCc2c(C(=O)O)n(Cc3ccc(C)cc3)c3cc(C)ccc23)c1OC | -27.8% | – |
| O=C(NCCCc1ccccc1)C(=O)NCC1OCCN1S(=O)(=O)c1ccccc1 (stereo not given) | -7.53% | – |
| COc1ccccc1CNC(=O)c1ccc(CS(=O)(=O)c2ccccc2)o1 | -7.86% | – |
| Cc1cccn2c(=O)c(C(=O)NC(C)c3ccccc3)cnc12 (stereo not given) | -5% | – |
| Cc1cccn2c(=O)c3cc(C(=O)NC(C)c4ccccc4)c(=N)n(CCCO)c3nc12 (stereo not given) | -10% | – |

| Compound | activity change, negative = inhibition | Potency |
| --- | --- | --- |
| COc1ccc(-c2c(C)c3ccc(O)c(CN4CCCC4)c3oc2=O)cc1OC | -2.9% | – |
| CCC(=O)N1CCc2cc(Br)cc(S(=O)(=O)CCC(=O)N3CCN(c4ccc(F)cc4)CC3)c21 | -17.4% | – |
| COc1ccc(CN2C(=O)C(NC(=O)c3cccc(C)c3)(C(F)(F)F)N=C2c2ccccc2)cc1 (stereo not given) | -25% | – |
| COc1ccc(CN2CCc3nc(Nc4ccccc4)ncc3C2)c(OC)c1OC | -21.5% | – |
| CCN(CC)S(=O)(=O)c1nnc(NC(=O)COc2ccccc2Cl)s1 | – | 31.6 µM (active) |
| CN(CC(=O)Nc1cccc(C(F)(F)F)c1)S(=O)(=O)c1cccs1 | 0.683% | – |
| CSCCC(C(=O)NC1=NCCS1)N1C(=O)c2ccccc2C1=O (stereo not given) | – | 79.4 µM (active) |
| O=S(=O)(c1ccc(Cl)cc1)c1nnn2c1nc(NC1CCCC1)c1sccc12 | -11.7% | – |
| CCN(Cc1ccccc1)Cc1c(O)ccc2c(=O)c(-c3ccc(Cl)cc3Cl)coc12 | 2.42% | – |
| COc1ccc(-c2cc(C(F)(F)F)nc(SCC(=O)N(C)Cc3ccccc3)n2)cc1OC | 17.5% | – |
| CCOc1cccc(C(=O)Nc2nnc(S(=O)(=O)N(C)c3ccc(C)cc3)s2)c1 | 5.92% | – |
| Cc1ccc2sc(N(Cc3cccnc3)C(=O)C3COc4ccccc4O3)nc2c1C (stereo not given) | -15.6% | – |
| CCn1c(CSCc2c(Cl)cccc2Cl)n[nH]c1=S | -16.5% [at 11.4 µM] | – |
| COc1ccc(CCNC(=O)CCCCn2c(=O)c3ccccc3n(Cc3ccccc3)c2=O)cc1OC | -5.46% | – |
| CC(C)c1ccc(Cn2c(COc3ccccc3)nc3ccccc32)cc1 | 38.1% | – |
| Cc1cc(=O)n(CC(=O)Nc2cccc([N+](=O)[O-])c2)c(-n2nc(C)cc2C)n1 | -18.2% | – |
| O=c1cc(CSc2ncn[nH]2)[nH]c2ccc(F)cc12 | 0.649% | – |
| Cc1cc(C)cc(N(CC(=O)NC2CCCC2)C(=O)CCC(=O)Nc2nccs2)c1 | -13.3% | – |
| CCOC(=O)C1Nc2ccc(C(F)(F)F)cc2C2C=CCC12 (stereo not given) | – | 50.1 µM (active) |
| Oc1ccccc1-c1nc(/C=C/c2ccc(F)cc2)no1 | -4.81% | – |
| Cc1cc(C)n(-c2ccc(NC(=O)C3CCCCN3C(=O)c3cccs3)cc2)n1 (stereo not given) | – | inactive |
| Clc1cccc(Cl)c1OCCOCCNCc1ccccc1 | – | 20 µM (active) |
| O=C(COc1ccc(/C=N/NS(=O)(=O)c2ccccc2)cc1)NCCc1ccccc1 | -1.37% | – |
| Cc1ccc(C(=O)N2CC(=O)Nc3ccc(F)cc3C2c2ccc(F)cc2)cc1 (stereo not given) | -6.29% | – |
| COc1ccc(Cn2c(=S)[nH]c3cc(C(=O)NCCCN4CCOCC4)ccc3c2=O)cc1 | -18.9% | – |

| Compound | activity change, negative = inhibition | Potency |
| --- | --- | --- |
| CC1CCCCC1NC(=O)CSc1nnc(-c2ccncc2)n1CCCN(C)C (stereo not given) | – | 3.55 µM (active) |
| COc1ccc(-c2cc(=O)oc3cc(OC(C)C(=O)Nc4ccc(CN5CCOCC5)cc4)ccc23)cc1 (stereo not given) | -35.9% | – |
| O=C(Cn1c(=O)n(-c2ccc(F)cc2)c(=O)c2sccc21)Nc1cccc(C(F)(F)F)c1 | -13.7% | – |
| COc1ccc(-n2c(SC)nc3sc4c(c3c2=O)CCN(C(C)=O)C4)cc1 | -13.3% | – |
| O=C(Nc1cc(Cl)cc(Cl)c1)c1ccc2c(c1)N(Cc1cccc(Cl)c1)C(=O)c1ccccc1S2=O (stereo not given) | -1.28% | – |
| COCCCNC(=O)c1ccc(CNS(=O)(=O)c2ccc(NC(C)=O)cc2)cc1 | – | 50.1 µM (active) |
| Cc1ccc(CNC(=O)c2cccnc2Cl)cc1 | -11.1% | – |
| COc1cc2c(cc1OC)C(c1ccccc1Br)NC(=O)C2 (stereo not given) | -15.7% | – |
| Cc1ccc(NC(=O)CN2c3ccccc3S(=O)(=O)c3ccccc32)cc1F | -10.6% | – |
| COc1ccc(NC(=O)c2sc3nc[nH]c(=O)c3c2C)cc1 | -27.1% | – |
| Brc1ccccc1C1N=C(c2ccccc2)NO1 (stereo not given) | 16.5% | – |
| Cc1ccc(OCCCC(=O)N2CCOCC2)c(C)c1 | 6.76% | – |
| O=C(NCCc1ccc(Cl)cc1)c1cccc(N2CCCC2=O)c1 | -2.78% | – |
| CCS(=O)(=O)c1cc([N+](=O)[O-])c(Sc2ccccc2N)s1 | – | 44.7 µM (active) |
| CCOc1ccccc1NC(=O)Cn1c2ncccc2c(=O)n1-c1ccc(C)c(C)c1 | -11.4% | – |
| Cc1nn(CC(=O)Nc2ccc3c(c2)OCO3)c(C)c1[N+](=O)[O-] | -12.4% | – |
| COC(=O)c1ccccc1SC1CC(=O)N(c2cccc(C)c2)C1=O (stereo not given) | -8.39% | – |
| CCCCc1nc2ccccc2c(NC(=O)CN2CCN(C)CC2)c1CCC | – | 0.708 µM (active) |
| C=CCC(Nc1ccccc1)c1cccc(OC)c1OC (stereo not given) | 28.4% | – |
| O=C(O)c1ccc(Cn2c(SCc3ccc(F)cc3)nc3ccncc32)cc1 | 7.64% | – |
| COc1ccc(C2C(=O)N(C3CCCCCC3)CC(=O)N2CCc2ccc(Cl)cc2)cc1OC (stereo not given) | -33.6% | – |
| Cc1ccc(Cn2c(=O)n(-c3ccc(C)cc3)c(=O)c3c2c2cc(C)ccc2n3C)cc1 | -17.2% | – |
| Cc1ccc(S(=O)(=O)N(CC(=O)Nc2ccc(Cl)cc2Cl)c2ccccc2C)cc1 | -1.12% | – |
| Fc1ccccc1/C=N/n1c(-c2cccnc2)n[nH]c1=S | – | 3.98 µM (active) |
| Cc1cc(/C=C2\SC(=O)N(C)C2=O)c(C)n1-c1cccc(C(=O)O)c1 | – | 56.2 µM (active) |

| Compound | activity change, negative = inhibition | Potency |
| --- | --- | --- |
| Cc1ccc(-n2c(SCC(=O)c3ccccc3)nc3c([nH]c4ccccc43)c2=O)cc1 | -13.9% | – |
| Cc1ccc(C)c(N2CCN(C(=O)Cn3ncc4c(=O)oc5ccc(C)cc5c43)CC2)c1 | -6.62% | – |
| O=C(N/N=C/c1ccccn1)c1cccc(NC(=O)c2ccc(Cl)cc2)c1 | 5.02% | – |
| Cc1ccc2cccc(NC(=O)C(C)Oc3ccc(C)c(C)c3)c2n1 (stereo not given) | -12.9% | – |
| Cc1ccc(-c2nn(-c3ccccc3)cc2/C=C2\SC(=S)N(CCCCCC(=O)O)C2=O)o1 | – | 14.1 µM (active) |
| CC(Sc1nnc2c(n1)C1CCC2(C)C1(C)C)C(=O)Nc1ccccc1 (stereo not given) | -11.3% | – |
| CCN(CCCNC(=O)c1c(C)oc2ncn(CC(C)C)c(=O)c12)Cc1ccccc1 | -0.647% | – |
| Oc1c(Cl)cc(Cl)c(Cl)c1Cc1c(O)c(Cl)cc(Cl)c1Cl | – | 79.4 µM (active) |
| COc1ccc(-n2c(C)csc2=S)cc1 | -12.8% | – |
| COc1ccc(NCCc2ccccn2)cc1 | – | 79.4 µM (active) |
| O=C(NCc1ccccn1)[C@]1(C(F)(F)F)C[C@H](CCc2ccccc2)CCCO1 | – | 39.8 µM (active) |
| CCc1cccc(OC2OC(CO)C(O)C(O)C2NC(C)=O)c1 (stereo not given) | -1.03% | – |
| CC(C)c1ccc(Cc2nnc(NCCCO)[nH]c2=O)cc1 | -11.2% | – |
| CCC(c1nnnn1C1CCCC1)N1CCN(C(=O)c2ccco2)CC1 (stereo not given) | -20.8% | – |
| O=S(=O)(c1ccc2nc(N3CCN(c4cccc(Cl)c4)CC3)ccc2c1)N1CCCCC1 | 9.42% | – |
| Nn1c(SCC(=O)Nc2nccs2)nncc1=O | – | 28.2 µM (active) |
| CNC(=O)CN1C(=O)c2cccnc2Sc2ccccc21 | -12.7% | – |
| COc1cc(Cl)c(C)cc1Nc1nnc(-n2nc(C)cc2C)c2ccccc12 | -0.662% | – |
| Cc1c(Cl)cccc1NC(=O)C(=O)NCCc1csc2nc(-c3ccccc3F)nn12 | -13.7% | – |
| Cc1ccc(-c2cc(C(=O)NC3CCN(Cc4ccccc4)CC3)c3ccccc3n2)cc1 | -14.5% | – |
| COc1ccccc1NC(=O)c1sc2nc(C)c(C(=O)Nc3ccc(Cl)cc3)c(-c3ccc(Br)cc3)c2c1N | -2.39% | – |
| CC(C)(C)c1ccc(C(=O)Nc2ccc3c(c2)CCCN3C(=O)c2cccs2)cc1 | -23.5% | – |
| Cc1cccc(NC(=O)CSc2nnc(CNC(=O)c3cccc(C)c3)n2-c2ccccc2)c1 | -19.5% | – |
| COc1ccc(CCNc2nc(-c3ccc(Cl)cc3)cc(C(F)(F)F)n2)cc1OC | 8.53% | – |
| CC1CCN(CC(=O)Nc2nccs2)CC1 | -12.3% | – |

From PubChem BioAssay AID504339 (National Center for Advancing Translational Sciences (NCATS), 2011)
